SIRT5 inh: blocks human SIRT5 desuccinylation of peptide; Q9NXA8; Purified SirT5, succinyl-peptide AMC, trypsin-coupled fluorescence; inhibition, % at 15 µM; hit rate 1.1% among 330,000; in the data active = inhibition above about 15%
Casp6 inh: caspase-6 (human) enzyme inhibition; P55212; purified caspase-6, Z-VEID-R110 cleavage fluorescence; inhibition, % at 12.5 µM; hit rate 0.53% among 350,000; AID 686996;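 active = mean inhibition across replicates at least about 35%, with every replicate also reaching that limit, limit read from the data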;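 note: 0% = median of neutral control wells and 100% = no fluorescence left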
ARNT-TACC3 inh: disrupts binding between human ARNT and TACC3. inhibition, % at 9.99 µM. Q9Y6A5. hit rate 0.66% among 390,000. AlphaScreen His-ARNT PAS-B/GST-TACC3 binding, luminescence; TACC3 fragment carries E629A point mutation;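 active = mean inhibition of replicates at least 50% and at least half of replicates each reaching 50%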;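 note: 0% = complete ARNT plus TACC3 wells and 100% = ARNT alone without TACC3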
NSD2 inh: blocks human histone methyltransferase NSD2 | O96028 | NSD2 peptide methylation, AlphaScreen, 120 min | inhibition, % at 12.5 µM | hit rate 0.54% among 310,000; in the data active = inhibition above about 50%
Target sequence (O96028 whole entry, looked up): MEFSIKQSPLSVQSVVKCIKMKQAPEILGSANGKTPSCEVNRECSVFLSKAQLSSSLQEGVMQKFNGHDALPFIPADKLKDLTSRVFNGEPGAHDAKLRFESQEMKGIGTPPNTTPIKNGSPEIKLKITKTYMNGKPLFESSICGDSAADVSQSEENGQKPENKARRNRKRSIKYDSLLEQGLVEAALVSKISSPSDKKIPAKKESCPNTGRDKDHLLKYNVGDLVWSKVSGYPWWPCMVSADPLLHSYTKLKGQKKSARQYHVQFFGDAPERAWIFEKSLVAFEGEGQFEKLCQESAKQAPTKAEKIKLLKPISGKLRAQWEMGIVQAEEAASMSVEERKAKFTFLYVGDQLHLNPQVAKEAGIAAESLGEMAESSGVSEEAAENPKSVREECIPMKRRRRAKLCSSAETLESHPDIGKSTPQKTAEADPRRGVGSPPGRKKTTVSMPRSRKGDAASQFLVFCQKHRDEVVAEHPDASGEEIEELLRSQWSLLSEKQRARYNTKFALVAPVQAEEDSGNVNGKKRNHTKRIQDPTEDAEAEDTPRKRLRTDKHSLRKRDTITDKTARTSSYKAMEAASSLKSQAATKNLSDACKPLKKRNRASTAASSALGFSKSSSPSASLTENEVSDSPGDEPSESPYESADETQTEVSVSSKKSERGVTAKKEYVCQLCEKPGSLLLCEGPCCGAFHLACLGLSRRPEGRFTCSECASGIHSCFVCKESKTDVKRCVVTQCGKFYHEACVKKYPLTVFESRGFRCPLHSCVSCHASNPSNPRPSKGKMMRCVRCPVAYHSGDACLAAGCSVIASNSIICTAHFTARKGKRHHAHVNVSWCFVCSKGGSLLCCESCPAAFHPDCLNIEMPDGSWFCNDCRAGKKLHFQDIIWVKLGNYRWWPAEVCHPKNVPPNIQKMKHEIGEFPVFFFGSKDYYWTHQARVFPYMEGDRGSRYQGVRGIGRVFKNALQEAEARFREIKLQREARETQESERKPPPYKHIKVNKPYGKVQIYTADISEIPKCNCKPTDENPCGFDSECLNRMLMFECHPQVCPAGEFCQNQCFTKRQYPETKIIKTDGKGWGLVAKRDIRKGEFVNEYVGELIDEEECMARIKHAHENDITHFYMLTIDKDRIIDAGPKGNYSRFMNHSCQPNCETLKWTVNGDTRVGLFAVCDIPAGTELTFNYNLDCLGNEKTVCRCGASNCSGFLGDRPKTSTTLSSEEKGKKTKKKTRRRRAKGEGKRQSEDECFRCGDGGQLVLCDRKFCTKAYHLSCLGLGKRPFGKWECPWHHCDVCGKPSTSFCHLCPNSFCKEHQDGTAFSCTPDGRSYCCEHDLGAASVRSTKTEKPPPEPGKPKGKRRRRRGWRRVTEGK
PfHsp90 set2: reduces growth (ATP signal) of yeast expressing P. falciparum Hsp90. inhibition, % at 9.4 µM. AID 504621. S. cerevisiae expressing PfHsp90, BacTiter-Glo ATP, 48 h; yeast lacking PDR1 and PDR3 efflux regulators. hit rate 0.32% among 310,000;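 active = every replicate shows inhibition above about 80%, whatever the replicate mean, limit read from the data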;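 note: 0% = DMSO neutral controls and 100% = 20 µM radicicol positive controls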
Alpha artifact: counter-screen for NSD2 inhibitors: AlphaScreen artifacts; shares compounds with NSD2 inh; AlphaScreen artifact counterscreen, preloaded methylated H4 peptide; AC35, µM (titrated, usually from 10 µM), without a hit: at the highest dose activity change, negative = signal loss; hit rate 9.4% among 1,500; call rule not given here
Starred values were filed as active, the others as inactive; / = not tested or not shown; + = active, no number. In the library only some 2.1% were active in any assay of this set; here they are far more common.

SMILES	SIRT5 inh	Casp6 inh	ARNT-TACC3 inh	NSD2 inh	PfHsp90 set2	Alpha artifact
CC1CCCN(S(=O)(=O)c2ccc(NC(=O)CN3CCN(C)CC3)cc2)C1 (stereo unspecified)	/	/	3	90*	/	0%
CCCCOc1cc(NCc2ccccc2)c2ncn(C(C)C)c2c1	/	5	-1	/	-4	/
Cc1onc(-c2ccccc2)c1C(=O)NC(=S)NNC(=O)c1ccc(O)cc1	/	/	21	3	5	/
Cc1ccc(NC(=O)CC2=NC(=O)C(CC(=O)Nc3ccccc3F)S2)cc1 (stereo unspecified)	2	2	0	71*	-15	0%
CO[C@H]1CN(C)C(=O)c2cc(NC(=O)Nc3ccc(Cl)cc3)ccc2OC[C@H](C)N(C)C[C@H]1C	-3	-13	-5	/	/	/
CNC(=O)COC(=O)/C=C/c1cccs1	2	-1	-4	79*	-24	-5%
Cc1cccc(-c2c3c(=O)n(C)c(=O)n(C)c3cn2-c2ccc(O)cc2)c1	/	/	7	0	-4	/
CC(C)NC(=O)N(C)C[C@H]1OCCCC[C@H](C)Oc2ccc(NC(=O)c3ccccc3)cc2C(=O)N([C@H](C)CO)C[C@H]1C	-1	2	0	/	/	/
C[C@@H]1CN([C@H](C)CO)C(=O)c2cc(NC(=O)NC3CCCCC3)ccc2O[C@@H](C)CCCCO[C@@H]1CN(C)C(=O)NC1CCCCC1	4	2	-6	/	/	/
CC(C(=O)Nc1ccc(O)cc1C(=O)O)N1C(=O)/C(=C\c2cccs2)SC1=S (stereo unspecified)	8	46*	19	83*	-8	-5%
Clc1ccc(/C=N/NC(=Nc2ccccc2)c2ccccn2)c(Cl)c1	/	/	38	1	23	/
CCN1/C(=C/c2ccc3cc(C)cc(C)c3[n+]2CC)Sc2cc(C)ccc21	3	-37	25	113*	102*	9.7µM*
NC(=O)c1nsc(C(=O)N(c2ccccc2)C(C(=O)NCC2CCCO2)c2ccc3ncccc3c2)c1N (stereo unspecified)	-3	2	0	59*	-34	6%
CCn1c(-c2cc3c(C(F)(F)F)nn(C)c3s2)n[nH]c1=S	/	/	-2	52*	/	-6%
CCSc1nnc(NC(=O)c2ccc3ccccc3n2)s1	/	/	-6	1	-33	/
CC=Cc1ccc2n(c1=O)C[C@H]1[C@H](CO)[C@@H](C(=O)N(C)C)N(CC3CCOCC3)[C@@H]21 (mixture of isomers)	-1	4	-18	/	/	/
CCOC(=O)C1CCN(c2nc(N)c3c(N)nc(SCC(=O)O)cc3c2C#N)CC1	11	65*	52*	101*	-19	-6%
Cn1c(CSCc2ccccc2)nnc1SCC(=O)Nc1nccs1	/	/	-1	120*	0	-1%
CCCC(=O)Nc1ccc2c(c1)C(=O)N(C)C[C@@H](OC)[C@H](C)CN(C(=O)c1ccccn1)[C@@H](C)CO2	1	/	12	/	/	/
CCOc1ccc(CCNC(=O)COc2cc(=O)n(C)c3ccccc23)cc1OCC	6	0	0	8	-5	/
CC1=NN(c2ccccc2)C(=O)/C1=C/N(C)C	2	3	16	71*	3	-6%
O=c1c2cnn(-c3ccccc3)c2nc(-c2ccco2)n1-c1ccccc1	/	/	1	115*	-19	-4%
Cc1ccc(C(=O)N/C(=C\c2ccc(-c3ccccc3[N+](=O)[O-])o2)C(=O)NCCCN(C)C)cc1	1	11	/	23	10	/
C[C@H](CO)N1C[C@H](C)[C@@H](CN(C)S(C)(=O)=O)Oc2ccc(NC(=O)Nc3ccc(C(F)(F)F)cc3)cc2CC1=O	/	2	/	/	/	/
CCN(CC)CCNC(=O)Cc1nn(Cc2ccccc2)c(=O)c2ccccc12	-2	-3	2	51*	9	-2%
SMILES	SIRT5 inh	Casp6 inh	ARNT-TACC3 inh	NSD2 inh	PfHsp90 set2	Alpha artifact
CC(Nc1ccc2ccccc2c1)C(=O)N/N=C/c1ccncc1 (stereo unspecified)	1	61*	+	141*	-15	-4%
CC=Cc1ccc2n(c1=O)C[C@@H]1[C@@H](CO)[C@H](C(=O)N3CCc4ccccc4C3)N(C(=O)C3CC3)[C@H]21 (mixture of isomers)	-1	4	4	/	/	/
Cc1ccc(O)c(CNc2cccc3cccnc23)c1	-1	23	37	118*	-8	-5%
CCc1nc(N2[C@H](C#N)[C@@H](c3ccccc3-c3ccccc3F)[C@@H]2CO)sc1C	1	2	/	/	/	/
NC(=NCc1ccc2c(c1)OCO2)NC(=O)c1ccccc1	-3	7	6	88*	-8	0%
Cc1nn(-c2ccccn2)c2c1C(=O)C(Br)CC2 (stereo unspecified)	/	/	13	100*	-1	-1%
C[C@@H]1CN([C@@H](C)CO)C(=O)c2cc(-c3ccccc3)cnc2O[C@H]1CN(C)C(=O)Nc1ccc2c(c1)OCO2	-1	-1	-2	/	/	/

Assay outcomes from PubChem.
